Experimental data taken from PubChem BioAssay (NCI).
“And” between values parts separate entries of the source, which are not always exact repeats. Identical values can stand only once. Compounds without any hit were thinned out: in the full panel of roughly 79,000, 15% have a hit. A number with no mark means an inactive call. The source made the active and inactive calls. Cut-off read from the data, not from the text of the source: active = growth inhibition above about 70%; inactive = the rest.

Columns and labels:
[1] = NCI Yeast Anticancer Drug Screen. Data for the rad50 strain (AID 155);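 note: 0% = growth of vehicle-only cultures of the same strain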; conditions: S. cerevisiae rad50 strain growth inhibition, active compounds read high; at 50.0 µM unless noted
In short: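 Genetically altered yeast (DNA repair pathway); compound treatment; growth inhibition vs vehicle ctrl.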

[2] = NCI Yeast Anticancer Drug Screen. Data for the mec2-1 strain (AID 157); conditions: S. cerevisiae mec2-1 strain, active compounds read high; at 50.0 µM unless noted
In short: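 Compounds were applied to mec2-1 yeast cells. Their growth was then compared with that of vehicle-treated cultures to give growth inhibition.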

[3] = NCI Yeast Anticancer Drug Screen. Data for the sgs1 mgt1 strain (AID 161);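 note: 0% = growth of cultures given vehicle only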; conditions: S. cerevisiae sgs1 mgt1 strain, active compounds read high; at 50.0 µM unless noted
In short: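 Yeast cells carrying a defined DNA-repair defect were exposed to test compounds. Growth inhibition was measured relative to vehicle-treated controls.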

[4] = NCI Yeast Anticancer Drug Screen. Data for the cln2 rad14 strain (AID 165);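 note: 0% = growth equal to vehicle treated cultures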; conditions: S. cerevisiae cln2 rad14 strain, active compounds read high; at 50.0 µM unless noted
In short: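 Strain: cln2 rad14 yeast, altered in cell cycle control and DNA damage repair. Read-out: growth inhibition vs vehicle.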

[5] = NCI Yeast Anticancer Drug Screen. Data for the bub3 strain (AID 167); conditions: S. cerevisiae bub3 mutant strain, active compounds read high; at 50.0 µM unless noted
In short: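 Yeast carrying a defined mutation is treated with each compound, and growth is compared with that of vehicle-exposed cells to give inhibition.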

[6] = NCI Yeast Anticancer Drug Screen. Data for the mlh1 rad18 strain (AID 175); conditions: S. cerevisiae mlh1 rad18 strain growth inhibition, active compounds read high; at 50.0 µM unless noted
In short: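 A repair-deficient yeast strain is exposed to test compound, and growth is scored relative to vehicle-treated controls.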

## N=C(N)c1ccc(NC(=S)Nc2ccc(C(=N)N)cc2)cc1
[1]
  growth inhibition: 43.1%
[2]
  growth inhibition: 21.3%
[3]
  growth inhibition: 32.1%
[4]
  growth inhibition: 7.35%
[5]
  growth inhibition: 16.4%
[6]
  growth inhibition: 31.8%

## Cc1cnc(N)cn1 (tested in a mixture with another compound)
[1]
  growth inhibition: -0.05%
[2]
  growth inhibition: -6%
[3]
  growth inhibition: 1.1%
[4]
  growth inhibition: -52.2%
[5]
  growth inhibition: 3.4%
[6]
  growth inhibition: 8.1%

## CC(=O)Nc1cccc(OC(=O)Nc2ccc(F)c(Cl)c2)c1
[1]
  growth inhibition: 57.6%
[2]
  growth inhibition: 60.7%
[3]
  growth inhibition: 71.7% (active)
[4]
  growth inhibition: 70.7% (active)
[5]
  growth inhibition: 56.8%
[6]
  growth inhibition: 82% (active)

## NNC(=O)c1c(O)ccc2ccccc12
[1]
  growth inhibition: 19.2%
[2]
  growth inhibition: -28.1%
[3]
  growth inhibition: 23.4%
[4]
  growth inhibition: 20.2%
[5]
  growth inhibition: -4.2%
[6]
  growth inhibition: 12.6%

## [O-][N+](CCO)(CCO)c1ncnc2nc[nH]c12
[1]
  growth inhibition: -2.35%
[2]
  growth inhibition: -12.7%
[3]
  growth inhibition: -0.45%
[4]
  growth inhibition: -8.9%
[5]
  growth inhibition: -63.7%
[6]
  growth inhibition: 18.4%

## CC1CC[N+](C)(CC(=O)c2ccc(-c3ccc(C(=O)C[N+]4(C)CCC(C)CC4)cc3)cc2)CC1 (stereo not given)
[1]
  growth inhibition: -8.2%
[2]
  growth inhibition: 1.4%
[3]
  growth inhibition: -12.7%
[4]
  growth inhibition: 22.9%
[5]
  growth inhibition: -3.15%
[6]
  growth inhibition: -10.2%

## O=C(OCc1ccccc1)ON1C(=O)C2C3C=CC(C3)C2C1=O (stereo not given)
[1]
  growth inhibition: -26.4%
[2]
  growth inhibition: -54.2%
[3]
  growth inhibition: 12.5%
[4]
  growth inhibition: -9.1%
[5]
  growth inhibition: -19%
[6]
  growth inhibition: 5.05%

## COc1cc(C2c3cc4c(cc3OC(N3CCOCC3)C2C)OCO4)cc(OC)c1O (stereo not given)
[1]
  growth inhibition: -17.1%
[2]
  growth inhibition: -25.8%
[3]
  growth inhibition: -23.3%
[4]
  growth inhibition: -12.5%
[5]
  growth inhibition: -8.95%
[6]
  growth inhibition: -8%

## COC(=O)CSSC(C)C
[1]
  growth inhibition: -29.2%
[2]
  growth inhibition: -15.3%
[3]
  growth inhibition: -22.1%
[4]
  growth inhibition: 5.1%
[5]
  growth inhibition: 6.4%
[6]
  growth inhibition: -59.1%

## COC(=O)[C@@H]1O[C@H]1c1ccccn1
[1]
  growth inhibition: 7.9%
[2]
  growth inhibition: 1.1%
[3]
  growth inhibition: -7.95%
[4]
  growth inhibition: -5.75%
[5]
  growth inhibition: 8.95%
[6]
  growth inhibition: 0.1%

## O=C1C=C(c2ccccc2)C(c2ccccc2)/C1=N/O (stereo not given)
[1]
  growth inhibition: 11.3%
[2]
  growth inhibition: -12.9%
[3]
  growth inhibition: 2.55%
[4]
  growth inhibition: 13.1%
[5]
  growth inhibition: 11.9%
[6]
  growth inhibition: -9.85%

## CCOC(=O)c1ccc(NC(=S)Nc2ncccc2C)cc1
[1]
  growth inhibition: 15.8%
[2]
  growth inhibition: 11.4%
[3]
  growth inhibition: 42.5%
[4]
  growth inhibition: -3.3%
[5]
  growth inhibition: 34.3%
[6]
  growth inhibition: 21.2%

## O=C1NC(N/N=C\C(O)C(O)C(O)C(O)CO)=N/C1=C/c1ccc(Cl)cc1 (stereo not given)
[1]
  growth inhibition: 28.1% and 32%
[2]
  growth inhibition: 8.95% and 15.7%
[3]
  growth inhibition: 1.45% and 10.8%
[4]
  growth inhibition: -0.6% and 13.4%
[5]
  growth inhibition: -0.2% and 6.45%
[6]
  growth inhibition: 10.6% and 9.2%

## O=C(O)C(c1ccccc1)N1C(=O)C(Cl)=C(Cl)C1=O (stereo not given)
[1]
  growth inhibition: -0.1%
[2]
  growth inhibition: -6.35%
[3]
  growth inhibition: 1.4%
[4]
  growth inhibition: -10.8%
[5]
  growth inhibition: 1.15%
[6]
  growth inhibition: 10.8%

## CSC(=N)N
[1]
  growth inhibition: -8.55% and -15.6%
[2]
  growth inhibition: -18.2% and -17.4%
[3]
  growth inhibition: -52.2%
[4]
  growth inhibition: -46%
[5]
  growth inhibition: 1.45%
[6]
  growth inhibition: -2.95% and -29.8%

## C[N+]1(C)N=C([O-])N(c2ccccc2Cl)C1=O
[1]
  growth inhibition: 21.4%
[2]
  growth inhibition: -27.4%
[3]
  growth inhibition: -6.6%
[4]
  growth inhibition: -37.5%
[5]
  growth inhibition: 1.15%
[6]
  growth inhibition: 18.1%

## COC1C(OC(=O)c2ccc(C)[nH]2)C(O)C(Oc2ccc3c(O)c(NC(=O)c4c[nH]c(C(=O)Nc5c(O)c6ccc(OC7OC(C)(C)C(OC)C(OC(=O)c8ccc(C)[nH]8)C7O)c(C)c6oc5=O)c4C)c(=O)oc3c2C)OC1(C)C (stereo not given)
[1]
  growth inhibition: 17%
[2]
  growth inhibition: 8.45%
[3]
  growth inhibition: 15.2%
[4]
  growth inhibition: 24.7%
[5]
  growth inhibition: 11.4%
[6]
  growth inhibition: 26.6%

## COc1ccc(C(OC(=O)Oc2ccccc2)c2ccccc2)cc1 (stereo not given)
[1]
  growth inhibition: -9.1%
[2]
  growth inhibition: 6.55%
[3]
  growth inhibition: -6.9%
[4]
  growth inhibition: -20.1%
[5]
  growth inhibition: -16.4%
[6]
  growth inhibition: 7%

## COc1ccc(/C=C2\N=C3N(Cc4ccccc4)C=C(N)N3C2=O)cc1
[1]
  growth inhibition: 2.65%
[2]
  growth inhibition: -6.1%
[3]
  growth inhibition: 15.8%
[4]
  growth inhibition: -6.55%
[5]
  growth inhibition: 17.8%
[6]
  growth inhibition: 9.75%

## Cc1ccc(S(=O)(=O)N(CC(=O)c2ccccc2)c2ccc(Br)cc2)cc1
[1]
  growth inhibition: 22.9%
[2]
  growth inhibition: 6.6%
[3]
  growth inhibition: 26.1%
[4]
  growth inhibition: 4.9%
[5]
  growth inhibition: 2.05%
[6]
  growth inhibition: 16.1%
